Compound activity: PubChem BioAssay, National Center for Advancing Translational Sciences (NCATS)
Most compounds without a hit are left out; they make up all but 5.8% or so of the library.
KB-3-1 cytotox = kills parental KB-3-1 adenocarcinoma cells; KB-3-1 viability, CellTiter-Glo ATP luminescence, 72 h; Potency, µM (doses to about 46.1 µM), usual class: cytotoxic; 1.4% of 400,000 active; note: nearly all actives have a fitted effect of over 60% in size
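Cytotoxicity measured as CellTiter-Glo luminescence after 72 h at 37 C. Compound titrations were pinned onto drug-naive KB-3-1 parental adenocarcinoma cells grown in DMEM with 10% FBS, and normalized data fitted to concentration-response curves.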
PINK1 modulator = changes PINK1 expression; PINK1 immunofluorescence, high-content cytometry, 24 h; Potency, µM (highest dose often 76.6 µM), hits mostly activators; 0.2% of 410,000 active; AID 624263; active = well fitted activation curve with a large enough effect; inconclusive = small, poorly fitted or top-dose-only effect; cell line not stated here; note: nearly all actives have a fitted effect of over 65% in size
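Cells are seeded, rested 12 hours, then given compound at five concentrations or DMSO for 24 hours. After fixation, blocking and antibody staining, PINK1 amount and mitochondrial localization are scored; CCCP serves as control.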
ALOX12 inh = blocks human arachidonate 12S-lipoxygenase; purified 12hLO, xylenol orange hydroperoxide absorbance; Potency, µM (doses to about 108 µM), usual class: inhibitors; 1.1% of 580,000 active
Target sequence (P18054 whole entry, looked up): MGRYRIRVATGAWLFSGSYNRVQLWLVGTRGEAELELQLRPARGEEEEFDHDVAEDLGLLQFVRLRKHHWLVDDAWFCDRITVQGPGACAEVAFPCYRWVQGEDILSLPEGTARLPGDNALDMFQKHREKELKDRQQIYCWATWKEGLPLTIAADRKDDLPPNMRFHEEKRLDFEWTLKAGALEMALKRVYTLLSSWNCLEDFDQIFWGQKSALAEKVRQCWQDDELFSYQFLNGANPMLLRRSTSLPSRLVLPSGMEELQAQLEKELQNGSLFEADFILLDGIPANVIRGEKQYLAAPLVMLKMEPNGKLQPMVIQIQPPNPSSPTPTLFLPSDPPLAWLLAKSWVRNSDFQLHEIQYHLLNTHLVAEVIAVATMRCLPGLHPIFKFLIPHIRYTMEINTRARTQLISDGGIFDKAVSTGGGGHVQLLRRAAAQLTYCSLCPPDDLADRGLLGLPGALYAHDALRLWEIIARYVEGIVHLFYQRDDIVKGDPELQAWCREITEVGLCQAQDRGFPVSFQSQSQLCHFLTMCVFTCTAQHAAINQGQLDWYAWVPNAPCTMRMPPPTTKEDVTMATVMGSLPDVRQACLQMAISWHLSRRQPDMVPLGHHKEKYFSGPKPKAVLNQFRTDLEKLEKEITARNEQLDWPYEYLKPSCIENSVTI
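Hydroperoxide product was detected by ferrous iron/xylenol orange as the 573 to 405 nm absorbance ratio. Arachidonic acid at 40 uM (final) was turned over for 30 min at room temperature by 150 nM human 12hLO, pH 7.0 Hepes buffer, after 15 min compound preincubation.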
SW480 rerep = inducers of DNA re-replication in SW480 colon cancer cells; 1.8% of 340,000 active; Potency, µM (highest dose often 46.1 µM), hits mostly activators; SW480 DNA re-replication, Hoechst DNA content imaging, 48 h; note: nearly all actives have a fitted effect of over 55% in size
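Quantitative HTS format with DMSO vehicle controls; 48 hr drug incubation at 37 C, then 40 min Hoechst staining and scanning imager measurement at 405 nm excitation.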
KB-V1 cytotox = KB-V1 MDR subline cytotoxicity; KB-V1 MDR cells viability, CellTiter-Glo, 72 h; AID 1347076; Potency, µM (series often up to 46.1 µM), usual class: cytotoxic; 3.4% of 400,000 active; note: nearly all actives have a fitted effect of over 60% in size
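KB-V1 MDR subline cells in DMEM (phenol-red free, 10% FBS) exposed to compounds in qHTS concentration series for 72 h at 37 degrees C. Viability read by CellTiter-Glo luminescence; concentration-effect curves fitted after normalization and correction.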
MCF10A rerep = induces DNA re-replication in MCF 10a normal breast cells; AID 624296; 2.9% of 350,000 active; Potency, µM (highest dose often 46.1 µM), actives largely listed as activators; MCF 10A DNA re-replication, Hoechst nuclear intensity, 48 h; note: nearly all actives have a fitted effect of over 50% in size
A number is an active result; . = inactive; ? = inconclusive; / = no result shown; ! = a repeat was not active; [ ] = remark or other dose. Unless noted, calls come from the whole dose curve; as a rule, active = well fitted curve in the direction sought with a large enough effect; inconclusive = small, poorly fitted or top-dose-only effect, or another doubt; inactive = no such curve, though single readings can be large; an effect the other way counts as inactive or inconclusive.

SMILES | KB-3-1 cytotox | PINK1 modulator | ALOX12 inh | SW480 rerep | KB-V1 cytotox | MCF10A rerep
Cc1onc(-c2ccccc2Cl)c1C(=O)N1CCN(c2cccc(Cl)c2)CC1 | 2.3µM | . | . | 7.3µM | 1.3µM | ?
CCCc1c(C)nc2ccc(Cl)cc2c1-c1ccccc1 | / | / | 1.8µM | / | / | /
COC(=O)c1ccc(CN2C(=O)NC(Cc3c[nH]c4ccccc34)C2=O)cc1 (configuration not stated) | . | . | . | . | 18.4µM | .
CCC(c1nnnn1CCc1ccccc1)N(Cc1ccco1)Cc1cc2cccc(C)c2[nH]c1=O (configuration not stated) | ? | . | ? | . | 7.31µM | ?
Cc1cc(NC(=O)c2cc(-c3ccncc3)nc3ccccc23)ccc1Br | ? | . | . | . | 8.2µM | ?
O=C(N/C=N/OCc1cccc(C(F)(F)F)c1)N1OC[C@@H]2COc3ccc4ccccc4c3[C@@H]21 | ? | ? | . | . | 16µM | .
COc1cccc(-c2cc(-c3cccnc3)c3cncn3c2)c1OC | / | / | . | / | / | /
COCC(C)n1c(C)cc(C(=O)CSc2nc3ccccc3c(=O)[nH]2)c1C (configuration not stated) | 20.6µM | . | ? | . | 2.59µM | ?
CCc1ccccc1NC(=O)c1ccc2c(Cl)c3c(nc2c1)CCCC3 | / | / | . | / | / | /
CN(c1ccc(F)cc1)S(=O)(=O)c1ccc(Cl)c(C(=O)NCC2CCCO2)c1 (configuration not stated) | . | . | . | . | ? | .
Nc1ncnc2c1ncn2[C@@H]1O[C@H](COP(=O)(O)OP(=O)(O)CP(=O)(O)O)[C@@H](O)[C@H]1O | / | / | 16µM | / | / | /
CN1CCN(c2ncc3nc(-c4ccccc4)c(=O)n(Cc4ccc(F)cc4)c3n2)CC1 | / | . | 35µM | / | / | /
COc1cc2c(-c3cc(Br)ccc3O)nc3c(c(C)nn3-c3ccccc3)c2cc1OC | . | . | . | / | . | /
CCOCC(=O)Nc1c(C(=O)Nc2ccccc2OC)oc2ccccc12 | . | . | . | . | 1.8µM | .
CCOC(=O)C1=C(C)OC(=Cc2ccccc2)C1=O | . | . | . | / | . | /
COc1ccc2nc(SC3CC(=O)N(c4cccc5ccccc45)C3=O)nc(C)c2c1 (configuration not stated) | / | / | . | / | / | /
O=C(N/N=C/c1c[nH]c2ccccc12)c1csc2ccccc12 | / | / | . | / | / | /
COc1ccc(OCCN(C)C(=O)c2nn(C)c(=O)c3ccccc23)cc1 | / | / | . | / | / | /
O=C1C2CCCN2C(=O)N1CCCN1CCN(c2cccc(Br)c2)CC1 (configuration not stated) | . | . | 4µM | . | . | ?
CC(C)n1c(O)c(N=NC(=O)Cn2ccc(C(F)(F)F)n2)c2ccccc21 | ? | . | . | . | 8.2µM | ?
NC(N)=Nc1nc(-c2ccccc2)c2cc(F)ccc2n1 | 23.1µM | . | . | .[1.84 µM] | . | ?
Cc1cc(C(=O)Nc2sc3c(c2C#N)CCC3)no1 | ? | . | ? | ? | 16µM | 8.2µM
NC(=S)n1[nH]c(-c2ccc([N+](=O)[O-])cc2)c(N=Nc2ccccc2[N+](=O)[O-])c1=O | . | . | . | . | . | .
COc1ccc(C(=O)Oc2cccc3c(OC)ccc(C=O)c23)cc1OC | / | / | . | / | / | /
COc1ccccc1C(=O)Nc1ccc(N2CCCCC2)cc1 | . | . | . | . | 21µM | .
SMILES | KB-3-1 cytotox | PINK1 modulator | ALOX12 inh | SW480 rerep | KB-V1 cytotox | MCF10A rerep
O=c1[nH]c2cc([N+](=O)[O-])cc(Cl)c2c2ccccc12 | . | . | . | / | 12µM | /
COc1cccc(/C=C(/C(=O)OCC(=O)NC2CCCC(C)C2C)c2ccccc2)c1 (configuration not stated) | . | ? | . | . | . | 18µM
O=C(Nc1ccccc1)c1cccnc1NCCc1ccccc1 | . | . | . | . | . | .
Cc1ccc(-c2ccc(C(=O)Nc3ccccc3)o2)c2ccccc12 | . | . | . | ? | . | ?
CC1(OC(=O)C2CCCC2)C(=O)C=C2C=C(c3ccsc3)N(c3ccccc3)C=C2C1=O (configuration not stated) | . | . | 13µM | . | . | .
COc1ccc(CC(=O)Nc2ccc(OC)nc2)cc1 | . | . | . | . | . | .
O=C1NC(c2ccc3ccccc3c2)Nc2ccccc21 (configuration not stated) | ? | . | . | / | 16µM | /
CCc1nc(N)nc(N)c1-c1ccc(Cl)c([N+](=O)[O-])c1 | 0.65µM | . | . | . | . | .
CCOC(=O)N1CCc2c(sc3c2C(=O)NC(c2ccc(C(=O)OC)cc2)N3)C1 (configuration not stated) | . | . | . | / | . | /
COc1cc(N=Nc2ccccc2C(=O)O)ccc1O | . | . | . | . | . | 18.4µM
CCN(CC)S(=O)(=O)NC1CCN(c2ncccn2)CC1 | / | / | . | / | / | /
C[C@H](O)[C@@H]1C(=O)N2CCc3c([nH]c4ccccc34)[C@@H]2C[C@@H]1N(C)C(=O)Nc1cc(Cl)cc(Cl)c1 | ? | ? | . | / | . | /
CCOC(=O)c1sc(NC(=O)CSc2nnc(Cc3ccccc3)o2)c(C(=O)OCC)c1C | . | . | . | . | 7.3µM | .
Cc1ccc(C(=O)Nc2ccccc2[N+](=O)[O-])cc1S(=O)(=O)N1CCOCC1 | ? | ? | . | ? | ? | ?
CCCCn1nc(C(=O)N2CCC(n3c(=O)[nH]c4ccccc43)CC2)c2ccccc2c1=O | / | / | . | / | / | /
c1csc(-c2cc3ccccn3c2)c1 | / | / | . | / | / | /
COc1ccc(-c2nc(C(C)C)nc3c2CCN(C(=O)c2ccccc2C)CC3)cc1 | / | / | . | / | / | /
CCCN1CCC(=O)N(CCSc2ccccc2)CC1 | . | . | . | ? | ? | .
CC(C)(C)OC(=O)NCC(=O)NCC(=O)OCc1ccccc1 | . | . | . | . | . | .
COc1cccc(CN(C)CC(=O)NC(=O)NCc2ccccc2)c1 | . | . | . | . | 20.6µM | .
N#CC1=C(N)OC2=C(C(=O)CCC2)C1c1cccc2ccccc12 (configuration not stated) | / | / | . | / | / | /
Cc1ccc(/C=C(/C#N)C(=O)NC(C)c2ccccc2)o1 (configuration not stated) | . | . | . | . | 18µM | .
O=C(CNS(=O)(=O)c1ccc(F)cc1)N1CCN(c2ccc(F)cc2)CC1 | . | ? | ? | . | . | .
Cc1nn(-c2cc(N3CCN(C(=O)c4ccc(F)cc4)CC3)ccc2[N+](=O)[O-])c(=O)c2ccccc12 | / | / | . | / | / | /
CC(=O)Nc1ccc(NC(=O)CCc2nc3ccccc3c(=O)[nH]2)cc1 | . | . | ? | . | . | .
CC(=O)Nc1cc(NCC(=O)NC2(C#N)CCCCC2)ccc1F | / | / | . | / | / | /
Cc1ccc(SC(C)C(=O)Nc2c(C)cc(C)cc2C)cc1 (configuration not stated) | / | / | . | / | / | /
O=C(CSc1nnc(NC2CCCCC2)s1)Nc1ccc(N2CCOCC2)cc1 | . | . | . | . | 5.8µM | .
O=C1CN2Cc3c(ccc(Cl)c3Cl)N=C2N1 | . | . | ? | ? | 0.16µM | .
Cc1ccccc1Nc1nc(N)nc(CSc2nc3ccccc3s2)n1 | . | . | . | . | 16µM | .
